Records with an inconclusive call do not appear. A call without a number means that no potency is given here. Active and inactive are the calls of the source. The call rests on the fitted dose curve; in most records, active means well fitted inhibition curve with a large enough effect; inconclusive means small, poorly fitted or top-dose-only effect; inactive means flat fitted curve, though single readings scatter.
Test system: Zika virus NS2B-NS3 protease
Assay: Primary screen GU AMC qHTS for Zika virus inhibitors (AID 1347154); further: nearly all actives have a fitted effect of over 70% in size
Conditions: Zika NS2B-NS3 unlinked protease, AMC fluorogenic substrate; series mostly up to 54.1 µM
Method in brief: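 Fluorogenic AMC-substrate cleavage by noncovalent NS2B-NS3 protease complex (25 nM, pH 8.0 Tris buffer with Tween 20) followed for 15 minutes at room temperature (~20% conversion). Percent inhibition from ex340/em450 signal change, fitted by 4-parameter Hill equation.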

SMILES | Potency
C=CCNC(N)=S | inactive
C[N+](C)(C)CC(O)CC(=O)[O-] (centres undefined) | inactive
O=C(O)CNC(=O)c1ccccc1I | inactive
CCOc1ccc(C(=O)OCCN(CC)CC)cc1 | inactive
CC(CN(C)C)C(C)(O)Cc1ccc(Cl)cc1 (centres undefined) | inactive
OCC(O)CS (centres undefined) | inactive
CCOc1cc(NC(C)=O)ccc1C(=O)OC | inactive
NCC1CCC(C(=O)Oc2ccc(CCC(=O)O)cc2)CC1 (centres undefined) | inactive
C[N+]1(C)CCCC(OC(=O)C(O)(c2ccccc2)c2ccccc2)C1 (centres undefined) | inactive
Cc1ccsc1/C=C/C1=NCCCN1C | inactive
CC[C@]12CCCN3CCc4c(n(c5ccccc45)[C@@](O)(C(=O)OC)C1)[C@@H]32 | inactive
CC(O)CCCCn1c(=O)c2c(ncn2C)n(C)c1=O (centres undefined) | inactive
C[C@@H](N)C(=O)O | inactive
CCCCCC(N)=O | inactive
O=C(OOC(=O)c1ccccc1)c1ccccc1 | inactive
CC(=O)N(CC(O)CO)c1c(I)c(C(=O)NCC(O)CO)c(I)c(C(=O)NCC(O)CO)c1I (centres undefined) | inactive
Cc1ccccc1N=Nc1ccc(N=Nc2c(O)ccc3ccccc23)c(C)c1 | inactive
CC(=O)Oc1cccc(O)c1 | inactive
O=c1[nH]cnc2nc[nH]c12 | inactive
CC[N+](C)(CC)CCOC(=O)C1c2ccccc2Oc2ccccc21 | inactive
NNC(=O)CP(=O)(c1ccccc1)c1ccccc1 | inactive
Cc1cc(=O)[nH]c(=S)[nH]1 | inactive
CC(=O)N[C@H]1[C@H]([C@H](O)[C@H](O)CO)OC(C(=O)O)=C[C@@H]1N=C(N)N | inactive
CC(N)CCCC(C)(C)O (centres undefined) | inactive

Reference: PubChem BioAssay (NCATS)
